Source: PubChem
NIH3T3 tox: kills NIH 3T3 cells; AID 1345082; NIH 3T3 viability, CellTiter-Glo ATP luminescence, 48-72 h; Potency, µM (titrated, usually from 96.7 µM), usual class: inhibitors; 94,000 compounds, 4.3% hits; further: nearly all actives have a fitted effect of over 55% in size
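NIH 3T3 cells at 400 cells/well received 23 nL of compound by pintool and were incubated 48 or 72 h at 37 °C. Viability was read as ATP-coupled CellTiter-Glo luminescence.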
HEK293 tox: cytotoxic compounds in HEK 293 cells; 94,000 compounds, 6.6% hits; AID 1345083; HEK 293 viability, ATP luminescence (CellTiter-Glo), 48-72 h; Potency, µM (series often up to 115 µM), hits mostly inhibitors; further: nearly all actives have a fitted effect of over 60% in size
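qHTS cytotoxicity; HEK 293, 250 cells/well; compound pinned; 48 or 72 hr, 37 degree Celsius, 5% CO2, 95% humidity; CellTiter-Glo, 10 min RT; luminescence (ATP).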
hNpr1 antagonist: blocks ANP-stimulated signaling of human Npr1 receptor; P16066; HEK293 hNpr1 GloSensor cGMP, ANP-stimulated luminescence; Potency, µM (top dose mostly 46.3 µM), actives largely listed as inhibitors; 76,000 compounds, 1.6% hits; AID 1347048; calls by dose curve; further: nearly all actives have a fitted effect of over 60% in size
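HEK293 cells stably expressing human Npr1 and cGMP GloSensor pGS-40F, loaded 2 h with 2% GloSensor reagent, given compound 30 min at room temperature. Luminescence read before and 20 min after 0.1 nM hNppA.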
GPT2 inh: blocks human glutamate pyruvate transaminase 2; Potency, µM (series often up to 57.7 µM), actives largely listed as inhibitors; AID 1671188; Q8TD30; 100,000 compounds, 0.25% hits; Recombinant GPT2, coupled pyruvate oxidase/HRP Amplex Red fluorescence; further: nearly all actives have a fitted effect of over 60% in size
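Fluorescence read-out: pyruvate from GPT2 turnover coupled to pyruvate oxidase, HRP and Amplex Red (0.2mM ThPP, 0.2U/mL PO and HRP, 50uM Amplex final). Substrates 250uM a-KG, 2mM L-alanine; enzyme 10ng/uL; 30 min RT.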
FLuc inh: inhibitors of firefly (Photinus pyralis) luciferase | 76,000 compounds, 2.5% hits | Potency, µM (series often up to 115 µM), actives largely listed as inhibitors | purified P. pyralis luciferase, luminescence, biochemical | AID 1347043; further: nearly all actives have a fitted effect of over 65% in size
Target sequence (P08659 whole entry, looked up): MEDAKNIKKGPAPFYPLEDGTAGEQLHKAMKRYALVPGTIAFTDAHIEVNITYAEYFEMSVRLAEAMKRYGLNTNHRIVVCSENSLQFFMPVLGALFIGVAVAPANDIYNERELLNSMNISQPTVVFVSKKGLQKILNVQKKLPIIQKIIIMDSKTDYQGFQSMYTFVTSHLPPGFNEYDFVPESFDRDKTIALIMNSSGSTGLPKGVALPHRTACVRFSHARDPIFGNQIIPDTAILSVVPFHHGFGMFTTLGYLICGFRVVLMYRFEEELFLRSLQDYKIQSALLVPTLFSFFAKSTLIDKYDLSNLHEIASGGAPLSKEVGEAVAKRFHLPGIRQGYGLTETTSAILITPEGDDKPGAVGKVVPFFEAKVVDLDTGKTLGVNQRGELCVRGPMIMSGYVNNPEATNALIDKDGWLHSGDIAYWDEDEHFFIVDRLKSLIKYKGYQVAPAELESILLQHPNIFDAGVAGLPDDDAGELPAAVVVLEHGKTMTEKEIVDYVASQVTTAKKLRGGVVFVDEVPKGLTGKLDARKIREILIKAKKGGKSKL
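Cell-free enzyme assay, 10nM P. pyralis luciferase, luciferin and ATP each at 10uM. Inhibition profiled over a 6-point titration, read as luminescence.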
Of the large screens only hits and unclear results are named; the others gave an inactive call. Shown are actives, neighbours in structure and some others; about 10% of the full set was active somewhere. Unless noted, the call rests on the fitted dose curve; in most records, active means well fitted curve in the direction sought with a large enough effect; inconclusive means small, poorly fitted or top-dose-only effect, or another doubt; inactive means no such curve, though single readings can be large; an effect the other way counts as inactive or inconclusive.

CCC(CC)c1cc([C@H]2CN3CC[C@H]2C[C@@H]3CNC(=O)c2ccccc2)nc(-c2ccncc2)n1	HEK293 tox inconclusive, GPT2 inh inconclusive
Cn1nc(-c2cccs2)cc1[C@H]1CN2CC[C@H]1C[C@@H]2CNS(=O)(=O)c1ccccc1	NIH3T3 tox inconclusive
O=C(COc1ccc(F)cc1)N1[C@H]2CC[C@@H]1c1cnc(-c3ccccc3)nc1C2	HEK293 tox inconclusive (no result: hNpr1 antagonist, FLuc inh)
CCc1cnc(N2CCC3(CC2)C(=O)Nc2cc(OC4CCCC4)c(OC)cc23)nc1	NIH3T3 tox inconclusive, HEK293 tox 79µM
COc1cc2c(cc1OC1CCCC1)NC(=O)C21CCN(c2cnccn2)CC1	NIH3T3 tox inconclusive, HEK293 tox 89µM
O=[N+]([O-])c1cccnc1N1CC2CCC(C1)N2CC(F)(F)F	none (no result: hNpr1 antagonist, FLuc inh)
CCOC(=O)[C@H]1CN(C(=O)c2cc3ccccc3s2)[C@]2(C)C(=O)N(CC3CC3)c3ccccc3[C@H]12	NIH3T3 tox inconclusive, HEK293 tox inconclusive (no result: hNpr1 antagonist, FLuc inh)
COc1ccc(CNC[C@H]2C[C@@H]3CCN2C[C@@H]3c2cc(-c3ccc4ccccc4c3)nn2C)cc1	NIH3T3 tox 25µM, HEK293 tox inconclusive
Cc1ncccc1C(=O)N1[C@H]2CC[C@@H]1c1cnc(-c3ccc(F)cc3)nc1C2	NIH3T3 tox inconclusive, HEK293 tox inconclusive
COc1cc2c(cc1Oc1ccccc1)NC(=O)C21CCN(C(=O)C(C)C)CC1	HEK293 tox inconclusive
Cc1cccc(NC(=O)N[C@@H]2N=C(c3ccccc3)c3ccccc3N(C)C2=O)c1	none (no result: NIH3T3 tox, HEK293 tox, hNpr1 antagonist, FLuc inh)
CCN1C[C@]2(COC)CC[C@H](O)[C@@]34C5C[C@@H]6[C@@H](OC)C[C@@](OC(C)=O)(C5[C@@H]6OC(C)=O)[C@H]([C@H](OC)C23)[C@@H]14 (some centres undefined)	none (no result: NIH3T3 tox, HEK293 tox, hNpr1 antagonist, FLuc inh)
O=C(Nc1ccccc1)[C@H]1CN2CCC1C[C@@H]2Cn1cc(CSc2ccccc2)nn1 (some centres undefined)	NIH3T3 tox 100µM, HEK293 tox 100µM, GPT2 inh inconclusive
CCOC(=O)CCNC(=O)N1[C@H]2CC[C@@H]1c1cnc(-c3ccc(F)cc3)nc1C2	HEK293 tox inconclusive (no result: hNpr1 antagonist, FLuc inh)
COc1cc2c(cc1OC1CCCC1)NC(=O)C21CCN(c2ncc(C(C)C)cn2)CC1	NIH3T3 tox inconclusive, HEK293 tox inconclusive
CN1CC[C@]23c4c5ccc(O)c4O[C@H]2[C@@H](O)C=C[C@H]3[C@H]1C5	GPT2 inh 28µM (no result: NIH3T3 tox, HEK293 tox, hNpr1 antagonist, FLuc inh)
CC(=O)c1ccc(NC(=O)NC[C@H]2C[C@@H]3CCN2C[C@@H]3CN(C)Cc2ccccc2)cc1	NIH3T3 tox 89µM, HEK293 tox 100µM
COC[C@H]1CCCN1C[C@H]1CN2CC[C@H]1C[C@@H]2CNC(=O)c1ccc(N(C)C)cc1	NIH3T3 tox 71µM, HEK293 tox inconclusive
COc1cc2c(cc1Oc1ccccc1)NC(=O)C21CCN(C(=O)C2CCC2)CC1	NIH3T3 tox inconclusive, HEK293 tox inconclusive
CN1CCN(C(=O)Cc2c[nH]c3ncc(-c4ccc(CO)cc4)cc23)CC1	NIH3T3 tox 25µM, HEK293 tox inconclusive
CC[C@H]1CN2CC[C@H]1C[C@@H]2COC(=O)Nc1cc(OC)cc(OC)c1	NIH3T3 tox inconclusive, HEK293 tox 100µM
CCCNC(=O)OC[C@H]1C[C@@H]2CCN1C[C@@H]2c1cc(-c2ccccc2OC)nc(C)n1	NIH3T3 tox 63µM, HEK293 tox inconclusive
COc1cc2c(cc1Oc1ccccc1)NC(=O)C21CCN(CC2CC2)CC1	NIH3T3 tox 45µM, HEK293 tox inconclusive
CC(C)(C)c1ccc(NC(=O)OC[C@H]2C[C@@H]3CCN2C[C@@H]3c2cc(C3CCCC3)nc(-c3ccncc3)n2)cc1	NIH3T3 tox 20µM, HEK293 tox 20µM, FLuc inh inconclusive
O=C1NCCOCCN[C@@H]2CCCC[C@H]12	none
CC(=O)c1ccc(NC(=O)NC[C@H]2C[C@@H]3CCN2C[C@@H]3c2cc(-c3ccco3)nc(C)n2)cc1	NIH3T3 tox inconclusive, HEK293 tox 79µM
COc1ccc(CNC[C@H]2C[C@@H]3CCN2C[C@@H]3c2cc(C3CCCCC3)nn2C)cc1	NIH3T3 tox 28µM, HEK293 tox 32µM
CN(Cc1ccccc1)C[C@H]1CN2CC[C@H]1C[C@@H]2CNC(=O)Nc1ccccc1	NIH3T3 tox 100µM, HEK293 tox 100µM
COc1cc2c(cc1OC1CCCC1)NC(=O)C21CCN(Cc2nccn2C)CC1	HEK293 tox inconclusive
CC(C)(C)c1ccc(-c2cn(C[C@H]3CC4CCN3C[C@@H]4C(=O)NC3CCCCC3)nn2)cc1 (some centres undefined)	NIH3T3 tox inconclusive, HEK293 tox 32µM
C=CCN1CC[C@]23c4c5ccc(O)c4O[C@H]2[C@@H](O)CC[C@@]3(O)[C@H]1C5	none (no result: NIH3T3 tox, HEK293 tox, hNpr1 antagonist, FLuc inh)
O=C(Nc1ccc2n(c1=O)C[C@H]1C[C@@H]2CN(C(=O)c2ccccc2)C1)NC1CCCCC1	FLuc inh inconclusive
Cc1nc(-c2ccccc2Br)cc([C@H]2CN3CC[C@H]2C[C@@H]3CNC(=O)Nc2ccccc2)n1	NIH3T3 tox inconclusive, HEK293 tox 79µM, FLuc inh inconclusive
COc1cc2c(cc1Oc1ccccc1)NC(=O)C21CCN(C(=O)Cc2ccccc2)CC1	NIH3T3 tox inconclusive, HEK293 tox 40µM, hNpr1 antagonist inconclusive
COc1ccc2c(c1)C1(CCN(S(=O)(=O)c3cccc(F)c3)C1)C(=O)N2C (centres undefined)	HEK293 tox 45µM
COc1ccc(-c2cc([C@H]3CN4CC[C@H]3C[C@@H]4CNC(=O)NCc3ccccc3)n(C)n2)cc1	NIH3T3 tox inconclusive, HEK293 tox inconclusive
COCC(=O)N1CCC2(CC1)C(=O)Nc1cc(Oc3ccccc3)c(OC)cc12	HEK293 tox inconclusive
COc1ccc(NC(=O)OC[C@H]2C[C@@H]3CCN2C[C@@H]3c2cc(-c3ccccc3OC)nn2C)cc1	none
CCOC(=O)[C@H]1CN(C(=O)Cc2ccc(OC)cc2)[C@]2(C)C(=O)N(CC3CC3)c3ccccc3[C@H]12	NIH3T3 tox inconclusive, HEK293 tox inconclusive (no result: hNpr1 antagonist, FLuc inh)
O=C1Nc2ccccc2C12CCN(Cc1cccnc1)C2 (centres undefined)	none
Cn1nc(-c2ccc3ccccc3c2)cc1[C@H]1CN2CC[C@H]1C[C@@H]2COC(=O)Nc1ccccc1	NIH3T3 tox 18µM, HEK293 tox 20µM, GPT2 inh inconclusive, FLuc inh inconclusive
CC(=O)c1cccc(NC(=O)NC[C@H]2C[C@@H]3CCN2C[C@@H]3c2cc(-c3cccs3)nc(C)n2)c1	NIH3T3 tox 32µM, HEK293 tox 22µM
